In the supplement of paper PMC12350171:
Structures can show the parent of a compound that is named as a salt. Values without a mark were called inactive.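 How the source made its calls: active = AUC significantly below DMSO controls by Student t-fit with adjusted P under 0.01; inactive = not significantly reduced.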

test system: Yersinia pseudotuberculosis; experiment: growth AUC normalised to DMSO control (fraction of control); higher = less growth inhibition, active = hit call of the paper; conditions: 20 µM
Summary of the method: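 Three biological replicates were carried out, with OD578 read hourly for 24 h. Before inoculation at a starting OD578 of 0.01, pathogens were passaged anaerobically twice; plates were pre-reduced mGAM containing 20 μM compound and 1% DMSO, sealed with breathable membranes, and the Haemophilus parainfluenzae medium carried added hemin and NAD. Area under each growth curve was calculated by the trapezoidal rule up to the exponential-to-stationary transition and normalised to DMSO controls on the same plate.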

Structure (SMILES)	growth AUC normalised to DMSO control
O=C(NCC(O)CO)c1c(I)c(C(=O)NCC(O)CO)c(I)c(N(CCO)C(=O)CO)c1I (stereo not given) [Ioversol]	1.03
CC(=O)CCCCn1c(=O)c2c(ncn2C)n(C)c1=O [Pentoxifylline]	0.989
COC(=O)Nc1nc2cc(C(=O)c3ccc(F)cc3)ccc2[nH]1 [Flubendazol]	0.994
CC(=O)N(CC(O)CO)c1c(I)c(C(=O)NCC(O)CO)c(I)c(C(=O)NCC(O)CO)c1I (stereo not given) [Iohexol]	1
O=C(Nc1cccc2c(=O)cc(-c3nnn[nH]3)oc12)c1ccc(OCCCCc2ccccc2)cc1 [Pranlukast]	0.95
Cc1cccc(C)c1NC(=O)C1CCCCN1C (stereo not given) [Mepivacaine hydrochloride]	1.02
CCn1cc(C(=O)O)c(=O)c2cnc(N3CCCC3)nc21 [Piromidic acid]	0.983
C[C@H](CCC(=O)O)[C@H]1CC[C@H]2[C@@H]3CC[C@@H]4C[C@H](O)CC[C@]4(C)[C@H]3CC[C@]12C [Lithocholic acid]	1.02
CS(=O)(=O)c1ccc([C@@H](O)[C@@H](CO)NC(=O)C(Cl)Cl)cc1 [Thiamphenicol]	0.866 (active)
COC(=O)C1=C(C)NC(C)=C(C(=O)OC(C)C)C1c1cccc2nonc12 (stereo not given) [Isradipine]	1
NS(=O)(=O)c1cc2c(cc1C(F)(F)F)NCNS2(=O)=O [Hydroflumethiazide]	0.998
CN(C)CCN(Cc1cccs1)c1ccccn1 [Methapyrilene hydrochloride]	0.994
C[C@]12CC[C@@H]3c4ccc(OS(=O)(=O)O)cc4CC[C@H]3[C@@H]1CCC2=O [Estropipate piperazine salt]	0.965
CN(CCCCCCCCCCN(C)C(=O)Oc1cccc([N+](C)(C)C)c1)C(=O)Oc1cccc([N+](C)(C)C)c1 [Demecarium bromide]	1.01
O=C(OCC(O)CO)c1ccccc1Nc1ccnc2cc(Cl)ccc12 (stereo not given) [Glafenine hydrochloride]	0.941
NC(=O)c1cnccn1 [Pyrazinamide]	0.99
COCCOC(=O)C1=C(C)NC(C)=C(C(=O)OC(C)C)C1c1cccc([N+](=O)[O-])c1 (stereo not given) [Nimodipine]	0.957
Cn1c(=O)c2c(ncn2CCO)n(C)c1=O [Etofylline]	1.01
CCN(CCCc1ccccc1)CCCc1ccccc1 [Alverine citrate salt]	0.971
N=C(N)NC(=O)c1nc(Cl)c(N)nc1N [Amiloride hydrochloride dihydrate]	1.02
CC(=C(CCO)SSCC1CCCO1)N(C=O)Cc1cnc(C)nc1N (stereo in doubt) [Fursultiamine hydrochloride]	1.01
CC(=O)N[C@@H](CC(C)C)C(=O)O [N-Acetyl-L-leucine]	1
OCCN1CCN(CCCN2c3ccccc3C=Cc3ccccc32)CC1 [Opipramol dihydrochloride]	0.996
CC1(C)[C@@H](OC(=O)CCC(=O)O)CC[C@]2(C)[C@H]3C(=O)C=C4[C@@H]5C[C@@](C)(C(=O)O)CC[C@]5(C)CC[C@@]4(C)[C@]3(C)CC[C@@H]12 [Carbenoxolone disodium salt]	0.978
CC(=O)O[C@]1(C(C)=O)CC[C@H]2[C@@H]3C=C(C)C4=CC(=O)CC[C@@H]4[C@H]3CC[C@@]21C [Nomegestrol acetate]	1.01
Cc1ccccc1N1C(=O)c2cc(S(N)(=O)=O)c(Cl)cc2NC1C (stereo not given) [Metolazone]	0.991
CCCOc1ccc(C(=O)OCCN(CC)CC)cc1N [Proparacaine hydrochloride]	1
CN(N=O)C(=O)N[C@H]1C(O)O[C@H](CO)[C@@H](O)[C@@H]1O (mixture of isomers) [Streptozotocin]	0.0388 (active)
CC(C[N+](C)(C)C)OC(N)=O (stereo not given) [Bethanechol chloride]	0.986
CN(C)CCOC(c1ccccc1)c1ccccc1.Cn1c(=O)c2[nH]c(Cl)nc2n(C)c1=O [Dimenhydrinate]	0.982
